# ± gives the standard deviation of the averaged measurements.
# Key:
# IL-6-GFP PC-9GR = assay: cell viability (CCK-8 OD) relative to DMSO control (fraction of control); higher = more viable cells; conditions: compound concentration: 10 uM; treatment time: 48 h
# Procedure, shortened: (§1)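 PC-9 and PC-9GR lung cancer cells expressing lentiviral IL-6-GFP were plated at 3000 cells/well in 96-well plates and treated for 48 h with each library compound at a final 10 μM. Viability was determined by CCK-8 absorbance as a ratio of each well's optical density to the vehicle control well.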
# IL-6-GFP PC-9 = assay: as above; conditions: compound concentration: 10 uM; treatment time: 48 h
# Procedure, shortened: as §1
SMILES,cell viability (IL-6-GFP PC-9GR),cell viability (IL-6-GFP PC-9)
CC(C)OC(=O)CCC/C=C\CC1C(O)CC(O)C1CCC(O)CCc1ccccc1 (stereo not drawn) [Latanoprost],0.776 ± 0.15,1 ± 0.26
CC1(C(=O)O)CCC2(C)CCC3(C)C(=CC(=O)C4C5(C)CCC(OC6OC(C(=O)O)C(O)C(O)C6OC6OC(C(=O)O)C(O)C(O)C6O)C(C)(C)C5CCC43C)C2C1 (stereo not drawn) [Glycyrrhizin (Glycyrrhizic Acid)],1.47 ± 0.11,1.29 ± 0.022
Nc1cccc2c1C(=O)N(C1CCC(=O)NC1=O)C2=O (stereo not drawn) [Pomalidomide],1.5 ± 0.33,1.22 ± 0.12
CCN(CC)CCNC(=O)c1c(C)[nH]c(/C=C2\C(=O)Nc3ccc(F)cc32)c1C.O=C(O)CC(O)C(=O)O [Sunitinib Malate],1.01 ± 0.063,0.453 ± 0.52
CN(C)CCC(c1ccc(Br)cc1)c1ccccn1.O=C(O)/C=C\C(=O)O (stereo not drawn) [Brompheniramine hydrogen maleate],1.17 ± 0.23,1.09 ± 0.15
CC(=O)OCC(=O)C1(O)C(C)CC2C3CCC4=CC(=O)C=CC4(C)C3(F)C(O)CC21C (stereo not drawn) [Dexamethasone Acetate],0.9 ± 0.23,0.945 ± 0.21
NC(=O)NO [Hydroxyurea],1.32 ± 0.077,0.839 ± 0.1
COc1ccc(C2OCC3C(c4cc(OC)c(OC)c(OC)c4)OCC23)cc1OC (stereo not drawn) [Magnolin],0.791 ± 0.087,1.08 ± 0.081
OCC1OC(OCC2OC(O)C(O)C(OC3OC(CO)C(O)C(OC4OC(CO)C(O)C(OC5OC(COC6OC(CO)C(O)C(O)C6O)C(O)C(OC6OC(CO)C(O)C(O)C6O)C5O)C4O)C3O)C2O)C(O)C(O)C1O (stereo not drawn) [Lentinan],0.121 ± 0.32,1.276 ± 0.0043

# Source: the supplement of paper PMC8866396
